Results: PubChem BioAssay (Tox21)
Values without a mark were called inactive. Results filed as inconclusive are left out. Calls of active or inactive are those of the source. Unless noted, calls follow the shape of the full dose curve.

Target: Thyrotropin-releasing hormone receptor (Homo sapiens) (UniProt P34981)
Assay: qHTS assay to identify small molecule agonists of the thyrotropin-releasing hormone receptor (TRHR) signaling pathway (AID 1346891)
Conditions: TRHR-HEK293 calcium fluorescence, agonist mode; series mostly up to 57.6 µM; activation: at the top concentration
Procedure, shortened: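 HEK293 cells expressing TRHR plated 18 h at 37 C/5% CO2, calcium dye-loaded 2 h at 37 C, then compound added (agonist mode); kinetic calcium fluorescence read 3 min at 1 s intervals; 15 concentrations in triplicate.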
% is scaled to controls: 0 for no effect and ±100 for the full control effect.

Thyrotropin-releasing hormone receptor (Homo sapiens), sequence (P34981 whole entry, looked up): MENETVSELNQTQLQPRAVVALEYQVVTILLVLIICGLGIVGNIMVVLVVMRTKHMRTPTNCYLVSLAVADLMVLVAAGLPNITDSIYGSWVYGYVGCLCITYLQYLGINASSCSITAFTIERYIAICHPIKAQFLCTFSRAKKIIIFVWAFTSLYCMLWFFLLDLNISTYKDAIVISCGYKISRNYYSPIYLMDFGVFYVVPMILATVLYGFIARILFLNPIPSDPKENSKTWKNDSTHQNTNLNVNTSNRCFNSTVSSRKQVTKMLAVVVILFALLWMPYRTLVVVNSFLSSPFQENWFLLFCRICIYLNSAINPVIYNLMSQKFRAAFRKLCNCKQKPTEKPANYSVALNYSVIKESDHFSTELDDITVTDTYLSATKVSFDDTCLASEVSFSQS

SMILES	activation	outcome
Cc1ccc(Nc2c(F)cccc2Cl)c(CC(=O)O)c1	-0.057% [at 26.5 µM]	–
C=C(C)C(=O)OCCC(F)(F)C(F)(F)C(F)(F)C(F)(F)C(F)(F)C(F)(F)F	0.223%	–
C=C(C)c1ccccc1	-0.135%	–
CC(C)OC(=O)c1ccccc1C(=O)OC(C)C	0.139%	–
Cc1cc(CCC(=O)OCCOCCOCCOC(=O)CCc2cc(C)c(O)c(C(C)(C)C)c2)cc(C(C)(C)C)c1O	0.243%	–
Cc1cc(CCCOc2c(C)cc(-c3noc(C(F)(F)F)n3)cc2C)on1	-0.381% [at 26.5 µM]	–
O=c1[nH][nH]c(=O)c2cc([N+](=O)[O-])ccc12	-0.162%	–
CCOC(=O)N1CCC(Nc2ccc(Cl)cc2N)CC1	0.137% [at 26.5 µM]	–
O=C1OC[C@H](Cc2cccc(O)c2)[C@H]1Cc1cccc(O)c1	0.553% [at 26.5 µM]	–
COc1ccc2nc(S(=O)Cc3ncc(C)c(OC)c3C)[nH]c2c1 (stereo unspecified)	–	inactive
CC(=O)OCC1=C(C(=O)O)N2C(=O)[C@@H](NC(=O)CSc3ccncc3)[C@H]2SC1	0.37% [at 26.5 µM]	–
CSSc1ccoc1C	-0.147%	–
CCCCCCCC/C=C\CCCCCCCC(=O)OCCO	0.0077%	–
CCC(CO)(CO)CO	0.0894%	–
CC1CCc2nccnc21 (stereo unspecified)	0.0271%	–
CCCCC[C@H](O)/C=C/[C@H]1[C@H](O)CC(=O)[C@@H]1C/C=C\CCCC(=O)O	8.8% [at 26.5 µM]	–
C[C@H](CS)C(=O)N1CCC[C@H]1C(=O)O	-1.13% [at 26.5 µM]	–
COc1ccc(CCN(C)CCCN2CCc3cc(OC)c(OC)cc3CC2=O)cc1OC	0.563% [at 26.5 µM]	–
CC(CN(CCN(CC(C)OCCO)CC(C)OCCO)CC(C)OCCO)OCCO (stereo unspecified)	0.0225%	–

SMILES	activation	outcome
CC(C)COC(=O)COc1cc(Cl)c(Cl)cc1Cl	-0.228%	–
Cc1ccc(NC(=O)N(C)C)cc1NC(=O)N(C)C	-0.113%	–
CC(C(=O)O)c1ccc(C(=O)c2cccs2)cc1 (stereo unspecified)	0.0752% [at 26.5 µM]	–
CCCCCCCCCCCC(=O)OCC(O)CO (stereo unspecified)	-0.365%	–
C=CCOC(=O)COCCC(C)C	0.0663%	–
CCNc1nc(N)nc(Cl)n1	0.229%	–
O=C(CCS)OCC(COC(=O)CCS)(COC(=O)CCS)COC(=O)CCS	0.121%	–
CC1=CC[C@@]23C[C@@H]1C(C)(C)[C@@H]2CC[C@H]3C	-0.499%	–
CC(=O)Oc1cccc(O)c1	-0.0294% [at 26.5 µM]	–
Cc1cccc2sc(N)nc12	-0.014%	–
Nc1ccc(NC(=O)c2ccc(N)cc2)cc1	0.0466%	–
CCCCOCCOC(=O)c1cccnc1	0.171% [at 26.5 µM]	–
Cc1ccc(S(=O)(=O)NC(=O)NC2CCCCC2)cc1	-0.997% [at 26.5 µM]	–
COc1ccc(-c2cc(=S)ss2)cc1	0.914% [at 26.5 µM]	–
OCC(CO)n1cnc(-c2ccc(F)cc2)c1-c1ccnc(Oc2ccccc2)n1	1.19%	–
O=[N+]([O-])c1ccc2ncccc2c1	0.03%	–
FC(F)(F)C(F)(F)C(F)(F)C(F)(F)CCI	0.265% [at 26.5 µM]	–
COc1ccc(/C=C/C(=O)c2ccc(OC)cc2OC)cc1	-0.4% [at 26.5 µM]	–
CCC1CCC(CCC(=O)O)C1 (stereo unspecified)	-0.0445%	–

System: not listed separately
Assay: Human pregnane X receptor (PXR) small molecule agonists, qHTS cell viability counter screen (AID 1346977; active = well fitted cell-killing curve with a large enough effect in the repeat runs; also: nearly all actives have a fitted effect of over 50% in size)
Conditions: PXR-Luc HepG2 viability, CellTiter-Fluor, 24 h; series mostly up to 92.4 µM; activity change, negative = cytotoxicity: at the top concentration
Procedure, shortened: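 PXR-Luc HepG2 cells (2,000/well, 5% charcoal-stripped FBS) preincubated 5 hr, then exposed to compounds 24 hr at 37 C. Viability read in the same wells by CellTiter-Fluor fluorescence, reagent added at 23 hr, 1 hr incubation.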

SMILES	activity change, negative = cytotoxicity
Cc1ccc(Nc2c(F)cccc2Cl)c(CC(=O)O)c1	-15.2% [at 42.5 µM]
C=C(C)C(=O)OCCC(F)(F)C(F)(F)C(F)(F)C(F)(F)C(F)(F)C(F)(F)F	0.882%
C=C(C)c1ccccc1	-1.14%
CC(C)OC(=O)c1ccccc1C(=O)OC(C)C	8.84%
Cc1cc(CCC(=O)OCCOCCOCCOC(=O)CCc2cc(C)c(O)c(C(C)(C)C)c2)cc(C(C)(C)C)c1O	8.24%
Cc1cc(CCCOc2c(C)cc(-c3noc(C(F)(F)F)n3)cc2C)on1	0.364% [at 42.5 µM]
O=c1[nH][nH]c(=O)c2cc([N+](=O)[O-])ccc12	-11.4%
CCOC(=O)N1CCC(Nc2ccc(Cl)cc2N)CC1	-9.12% [at 42.5 µM]
O=C1OC[C@H](Cc2cccc(O)c2)[C@H]1Cc1cccc(O)c1	6.7% [at 42.5 µM]
COc1ccc2nc(S(=O)Cc3ncc(C)c(OC)c3C)[nH]c2c1 (stereo unspecified)	-10.2% [at 42.5 µM]
CC(=O)OCC1=C(C(=O)O)N2C(=O)[C@@H](NC(=O)CSc3ccncc3)[C@H]2SC1	7.82% [at 42.5 µM]
CSSc1ccoc1C	6.42%
CCCCCCCC/C=C\CCCCCCCC(=O)OCCO	-1.66%
CCC(CO)(CO)CO	7.91%
CC1CCc2nccnc21 (stereo unspecified)	5%
CCCCC[C@H](O)/C=C/[C@H]1[C@H](O)CC(=O)[C@@H]1C/C=C\CCCC(=O)O	-2.54% [at 42.5 µM]
C[C@H](CS)C(=O)N1CCC[C@H]1C(=O)O	-13.1% [at 42.5 µM]
COc1ccc(CCN(C)CCCN2CCc3cc(OC)c(OC)cc3CC2=O)cc1OC	-9.58% [at 42.5 µM]
CC(CN(CCN(CC(C)OCCO)CC(C)OCCO)CC(C)OCCO)OCCO (stereo unspecified)	-4.99%

SMILES	activity change, negative = cytotoxicity
CC(C)COC(=O)COc1cc(Cl)c(Cl)cc1Cl	6.82%
Cc1ccc(NC(=O)N(C)C)cc1NC(=O)N(C)C	6.62%
CC(C(=O)O)c1ccc(C(=O)c2cccs2)cc1 (stereo unspecified)	15.2% [at 42.5 µM]
CCCCCCCCCCCC(=O)OCC(O)CO (stereo unspecified)	3.67%
C=CCOC(=O)COCCC(C)C	11.2%
CCNc1nc(N)nc(Cl)n1	10.5%
O=C(CCS)OCC(COC(=O)CCS)(COC(=O)CCS)COC(=O)CCS	1.88%
CC1=CC[C@@]23C[C@@H]1C(C)(C)[C@@H]2CC[C@H]3C	-1.39%
CC(=O)Oc1cccc(O)c1	6.21% [at 42.5 µM]
Cc1cccc2sc(N)nc12	-2.27%
Nc1ccc(NC(=O)c2ccc(N)cc2)cc1	1.17%
CCCCOCCOC(=O)c1cccnc1	19.3% [at 42.5 µM]
Cc1ccc(S(=O)(=O)NC(=O)NC2CCCCC2)cc1	6.05% [at 42.5 µM]
COc1ccc(-c2cc(=S)ss2)cc1	-15.8% [at 42.5 µM]
OCC(CO)n1cnc(-c2ccc(F)cc2)c1-c1ccnc(Oc2ccccc2)n1	20.8%
O=[N+]([O-])c1ccc2ncccc2c1	-11.6%
FC(F)(F)C(F)(F)C(F)(F)C(F)(F)CCI	1.51% [at 42.5 µM]
COc1ccc(/C=C/C(=O)c2ccc(OC)cc2OC)cc1	-18.1% [at 42.5 µM]
CCC1CCC(CCC(=O)O)C1 (stereo unspecified)	11.5%
